Test results published in PubChem BioAssay (NCI).
This is part of a sample that, as a whole, favours compounds with a hit. Of some 83,000 tested, about 20% had one in any assay.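 Values shown are percent growth following 48 h exposure of cells in 96-well plates to a single concentration of compound; below 10 was considered active.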 Unmarked numbers belong to inactive results. Activity calls are given as the source filed them.

Legend:
Test in all cases: NCI-60 one-dose screen, 48 h (100 = growth as untreated, 0 = no growth, -100 = all killed)
Settings in all cases: 10 µM unless noted
[1] = system: SR leukemia
[2] = system: RPMI-8226 leukemia
[3] = system: OVCAR-8 ovarian
[4] = system: OVCAR-5 ovarian
[5] = system: OVCAR-4 ovarian
[6] = system: SK-OV-3 ovarian
[7] = system: IGROV1 ovarian
[8] = system: OVCAR-3 ovarian
[9] = system: HS 578T breast
[10] = system: NCI/ADR-RES ovarian

Compound	growth [1]	growth [2]	growth [3]	growth [4]	growth [5]	growth [6]	growth [7]	growth [8]	growth [9]	growth [10]
O=C(/C=C\c1ccccc1)N1c2ccccc2CC1c1c[nH]c2ccccc12 (stereo not drawn)	73.5%	55.9%	81%	76.8%	62%	60.5%	47.3%	75%	75.3%	73.6%
CC1OC(OC2C(OC3CCC4(C)C(CCC5(C)C4CC=C4C6CC(C)(C)CCC6(CO)C(O)CC45C)C3(C)C)OC(C(=O)O)C(OC3OC(COC4OC(CO)C(O)C(O)C4O)C(O)C(O)C3O)C2O)C(O)C(O)C1O (stereo not drawn)	-44.2% (active)	-23.5% (active)	-51.8% (active)	-64% (active)	-84.3% (active)	-83.4% (active)	-81.6% (active)	-50.7% (active)	-35.2% (active)	-68% (active)
O=C(Nc1ccccc1)c1cc(Cl)ccc1O	48.7%	19.9%	44.9%	94.1%	41.3%	73.6%	58.9%	37.4%	29%	–
O[C@H]1[C@H]2c3cc4c(cc3CN3CCC(=C[C@@H]1O)[C@H]23)OCO4	32.7%	23.1%	26.7%	34.5%	16.5%	–	40.8%	34.5%	42.7%	19.1%
NC(=O)/C=C/C(=O)c1c(Cl)cccc1Cl	-42% (active)	-34.7% (active)	-67.4% (active)	-99.6% (active)	-67.4% (active)	59%	-57.5% (active)	–	-7.11% (active)	–
O=C(Nc1cccc(Br)c1)Oc1ccc(Cl)c2cccnc12	7.23% [100 µM] (active)	3.35% [100 µM] (active)	16% [100 µM]	33.7% [100 µM]	3.81% [100 µM] (active)	–	13.6% [100 µM]	-48.7% [100 µM] (active)	50.9% [100 µM]	–
CCCCCC(CCCCC)C(=O)O	99.7%	97.3%	113%	110%	106%	98.4%	96.3%	–	104%	117%
